Measured values: PubChem BioAssay AID1010 (Sanford-Burnham Center for Chemical Genomics, 2008)
The whole screen tested about 48,000 compounds, of which about 160 (0.33%) were called active.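 The calls were made as follows: active = survival measured by cellular ATP above 50% at 15 µg/ml in the first screen; inactive = the rest.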 Only a selection was taken, and actives are over-represented in it overall.

Experiment: protection against thapsigargin ER stress killing – CSM14.1 cells, ATP luminescence, primary screen (AID 1010);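 also: cell death triggered by about 15 µM thapsigargin; ATP read 24 h after thapsigargin was added; plate controls were thapsigargin with DMSO for no effect and DMSO without thapsigargin for full effect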
Conditions: CSM14.1 thapsigargin ER stress survival, hits give high values, screened at 15 µg/mL (by protocol)

| SMILES | relative survival (cellular ATP) |
| --- | --- |
| O=C(NCCC1=CCCCC1)c1cc(Cl)ccc1[N+](=O)[O-] | 5.6% (inactive) |
| O=C(NCCc1ccccc1)/C(=C/c1ccc(-c2cccc([N+](=O)[O-])c2)o1)NC(=O)c1ccccc1 | 8.1% (inactive) |
| O=C(NC(CO)(CO)CO)c1cccc(-c2ccc(O)cc2)c1 | -1.2% (inactive) |
| COc1ccc(Br)cc1-c1nc2nnc(C)n2[nH]1 | 7.4% (inactive) |
| CC(N=Cc1ccccc1O)C12CC3CC(CC(O)(C3)C1)C2 (centres undefined) | -0.1% (inactive) |
| COC(=O)C(NC(=O)CCC1CCCCC1)C12CC3CC(CC(C3)C1)C2 (centres undefined) | 13.9% (inactive) |
| O=C(Nc1cccc(Br)c1)c1ccc(N2C(=O)c3cccnc3C2=O)cc1 | 4.6% (inactive) |
| Cc1ccc(C2=NNC(c3ccc(Cl)cc3Cl)S2)cc1 (centres undefined) | -7.4% (inactive) |
| O=C(Nc1ccc(Br)c(Cl)c1)C(c1ccccc1)c1ccccc1 | 4.5% (inactive) |
| COc1cccc(OCCOc2ccc(/C=C3/SC(=S)NC3=O)cc2OC)c1 | 10.2% (inactive) |
| COc1ccc(C2Sc3ccccc3NC3=C2C(=O)c2ccccc23)cc1 (centres undefined) | 5.1% (inactive) |
| CC(=O)N1C(=O)c2cccc3cccc1c23 | 17.3% (inactive) |
| COc1cc(OC)cc(C(=O)Nc2ccc3nn(-c4ccc(F)cc4)nc3c2)c1 | 4% (inactive) |
| CCN(CC)S(=O)(=O)c1ccc(NC(=O)c2ccc(OC)c(I)c2)cc1 | 0.8% (inactive) |
| Cc1ccc(NC(=O)CC2Nc3cc(C)c(C)cc3NC2=O)cc1 (centres undefined) | 6.1% (inactive) |
| C=CCOc1cccc(/C=N/NS(=O)(=O)c2ccc(Cl)cc2)c1 | 3.1% (inactive) |
| COc1ccc(NC(=O)/C(C#N)=C/c2ccccc2[N+](=O)[O-])cc1 | 2.4% (inactive) |
| CCOc1cccc(-c2cc(C(=O)N3CCCCCC3)c3ccccc3n2)c1 | 3.9% (inactive) |
| COc1ccc(/C(O)=C2/C(=O)C(=O)N(CCCCCC(=O)O)C2c2ccccc2)cc1 (centres undefined) | 2.4% (inactive) |
| CCOCCOCCN1C(=O)c2ccccc2C1=O | 6.5% (inactive) |
| CCCCS(=O)(=O)CC(O)COc1ccccc1 (centres undefined) | 10.3% (inactive) |
| CN(C1=NS(=O)(=O)c2ccccc21)c1ccccc1 | 3.5% (inactive) |
| CCOC(=O)c1ccc(NS(=O)(=O)c2cc(C(=O)Nc3ccccc3)ccc2C)cc1 | 4.6% (inactive) |

| SMILES | relative survival (cellular ATP) |
| --- | --- |
| CONC(=O)c1ccc(C(=O)c2cc(OC)ccc2OC)cc1 | 6.5% (inactive) |
| CCc1c(C)sc(NC(=O)CCc2ccc(OC)cc2)c1C#N | 4.9% (inactive) |
| Cc1ccc([N+](=O)[O-])cc1NC(=O)C12CC3CC(CC(C3)C1)C2 | -1.4% (inactive) |
| COc1ccc(C2CC(=O)C3=C(C2)Nc2ccccc2NC3c2cc3c(cc2[N+](=O)[O-])OCO3)cc1 (centres undefined) | -4.3% (inactive) |
| CC(=O)N(C1=C(Cl)C(=O)c2ccccc2C1=O)c1cccc(Br)c1 | 11.1% (inactive) |
| COc1ccc(C2/C(=C(\O)c3ccc(F)cc3)C(=O)C(=O)N2c2nncs2)cc1 (centres undefined) | -1.4% (inactive) |
| COc1ccccc1-n1cnc2cc(NC(=O)c3ccccc3)ccc21 | 97.4% (active) |
| COc1ccc(NC(=O)c2cccc(F)c2)cc1OC | 24.8% (inactive) |
| COc1ccc(C2/C(=C(\O)c3ccc(Cl)cc3)C(=O)C(=O)N2CCCn2ccnc2)cc1 (centres undefined) | 13% (inactive) |
| O=C(Nc1nc(-c2ccc3ccccc3c2)cs1)c1ccc(Cl)cc1[N+](=O)[O-] | 2% (inactive) |
| CC(=O)Oc1ccc2occ(C(=O)c3ccc(C)cc3)c2c1 | -6.1% (inactive) |
| CC(=O)c1ccc(NC(=S)NC(NC(=O)N(C)C)C(Cl)(Cl)Cl)cc1 (centres undefined) | -1.5% (inactive) |
| COc1ccc(CN2CCN(C(=O)c3cccc(Cl)c3)CC2)cc1OC | 2.9% (inactive) |
| O=c1[nH]c(=O)n(-c2ccc(Cl)cc2)c(O)c1/C=C1/C=CC=N1 | 64.8% (active) |
| O=C1OC(c2ccc(NC(=O)C(F)(F)F)cc2)(c2ccc(NC(=O)C(F)(F)F)cc2)c2ccccc21 | 6.6% (inactive) |
| COc1cccc(OCCCCOc2ccccc2OC)c1 | 6% (inactive) |
| COc1ccc(/C=C2\SC(=S)N(CC(=O)OCCN(C)C)C2=O)cc1 | -6.1% (inactive) |
| Cc1cc(=O)oc2cc(OCC(=O)OCc3ccccc3)ccc12 | 1.2% (inactive) |
| C/C(Cn1nnc([N+](=O)[O-])n1)=N/NC(=O)Cc1ccccc1 | -8.3% (inactive) |
| COc1cc2ccccc2cc1C(=O)Nc1ccccc1C | -5.9% (inactive) |
| CCN(CC)c1ccc(Nc2nc(-c3sc(C)nc3C)cs2)cc1 | 49.2% (inactive) |
| Cc1nn(C(=O)C23CC4CC(CC(C4)C2)C3)c(C)c1Sc1ccc([N+](=O)[O-])cc1 | 6.7% (inactive) |
| COc1ccccc1C(=O)NN1C(=O)/C(=C2/C(=O)N(CC(=O)O)c3ccccc32)SC1=S | 25.3% (inactive) |

| SMILES | relative survival (cellular ATP) |
| --- | --- |
| COc1cccc(C(=O)Nc2ccccc2C(F)(F)F)c1 | 5.4% (inactive) |
| CCOc1cc(C2NC(=S)NC(C)=C2C(=O)Nc2ccccc2C)ccc1O (centres undefined) | -0.3% (inactive) |
| COc1ccc(NC2SC(=O)NC2=O)cc1 (centres undefined) | 11.7% (inactive) |
| O=C(c1ccc(C#CC2(O)CCCCC2)cc1)N1CCN(c2ccccc2Cl)CC1 | 94.4% (active) |
| NC1=NC(=O)/C(=C/c2ccc(OCc3cccc4ccccc34)cc2)S1 | 2.9% (inactive) |
| CCCCc1ccc(/C=N/Nc2ccc([N+](=O)[O-])cc2)s1 | 5% (inactive) |
| Cc1ccc(-c2[nH]ncc2/C=N/NC(=O)c2ccc(Br)cc2)cc1 | 3.5% (inactive) |
| CCOC(=O)C(=Cc1ccc(-c2cccc(Cl)c2Cl)o1)C(=O)OCC | 5.9% (inactive) |
| CCOc1nc(-c2ccccc2)cc(-c2ccc(Br)cc2)n1 | 1.9% (inactive) |
| COc1ccc(C2CC(=O)C3=C(C2)Nc2ccccc2NC3c2cc(F)ccc2F)cc1 (centres undefined) | -0.8% (inactive) |
| Cc1ccccc1NC(=S)N1CCN(c2cccc(Cl)c2)CC1 | 6.6% (inactive) |
| NC(=O)c1c(NC(=O)c2ccc(Br)cc2)sc2c1CCCCCC2 | 3.1% (inactive) |
| COC(=O)C1=C(C)NC2=C(C(=O)CC(c3ccc(OC)c(OC)c3)C2)C1c1ccc(OC)c(OC)c1 (centres undefined) | 8.8% (inactive) |
| CCOc1cc(OCC)cc(C(=O)Nc2cc3nn(-c4ccc(OC)cc4)nc3cc2C)c1 | 4.3% (inactive) |
| Cn1nc(-c2ccc(Br)cc2)cc1N | -2.2% (inactive) |
| COc1cc(OC)c(C2NC(=S)NC(C)=C2C(=O)Nc2ccc(Cl)cc2)cc1OC (centres undefined) | 7.2% (inactive) |
| Cc1nnc(N2C(=O)c3ccc(-c4nc5ccccc5c(=O)o4)cc3C2=O)s1 | 5.9% (inactive) |
| CC1(C)Nc2ccc(OC(=O)c3ccccc3Br)cc2-c2c1ssc2=S | -1% (inactive) |
| O=C(Nc1ccc(Br)cn1)c1cc2n(n1)C(C(F)(F)F)CC(c1cccs1)N2 (centres undefined) | -3.5% (inactive) |
| Cc1ccc(C(=O)Nc2ccc(Cl)cc2)o1 | 2.1% (inactive) |
| CCOCCOC(=O)c1ccc(NC(=O)c2ccccc2C)cc1 | 7.2% (inactive) |
| CCOc1cc(C=C2C(=O)c3ccccc3C2=O)ccc1OCc1ccc(Cl)cc1Cl | 11.4% (inactive) |
| CC(C)(C)CC(C)(C)NC(=O)CSc1nc2ccccc2[nH]1 | 12.7% (inactive) |

| SMILES | relative survival (cellular ATP) |
| --- | --- |
| CCOC(=O)C1=NN(C(=O)c2ccc(Cl)cc2)C(O)(C(C)(C)C)C1 (centres undefined) | 11.8% (inactive) |
| CC(C)(C)C(=O)CN1C2=NCCN2c2ccccc21 | -3.6% (inactive) |
| CCOc1c(Br)cc(/C=C2/C(=O)NN(c3ccccc3)C2=O)cc1OC | 5% (inactive) |
| CCN(C(=O)c1ccccc1)c1ccccc1 | -4.6% (inactive) |
| Clc1ccc(/C=N\N2CCN(C(c3ccccc3)c3ccccc3)CC2)cc1 | 9.1% (inactive) |
| O=C(NC(NC(=S)N1CCOCC1)C(Cl)(Cl)Cl)c1cccc([N+](=O)[O-])c1 (centres undefined) | 0.9% (inactive) |
| Cc1cc(Cl)ccc1NC(=O)CCc1ccccc1 | 5.6% (inactive) |
| Cc1ccc(Cl)cc1NC1=CC(=O)CC(C)(C)C1 | 10.7% (inactive) |
| O=C(O)c1ccccc1C(=O)N1CCN(C(=O)c2ccccc2C(=O)O)CC1 | -0.9% (inactive) |
| COc1cccc(/C=N/NC(=O)c2cc(-c3ccc4ccccc4c3)n[nH]2)c1 | 5.9% (inactive) |
| O=C(NCc1ccncc1)c1cccc([N+](=O)[O-])c1 | 2.2% (inactive) |
| NC(=O)c1ccccc1N=Cc1ccccc1[N+](=O)[O-] | 1.7% (inactive) |
| O=C(CNC(=O)C(c1ccccc1)c1ccccc1)N/N=C/c1cn[nH]c1-c1ccccc1 | 49.7% (inactive) |
| CN(C)CCOC(=O)CCN1C(=O)/C(=C/c2ccc(Cl)cc2Cl)SC1=S | -20.4% (inactive) |
| CCOC1CC(c2ccccc2)=NN1c1ccccc1 (centres undefined) | 2.7% (inactive) |
| CS(=O)(=O)N1CCN(Cc2ccc(Br)cc2)CC1 | -1.6% (inactive) |
| COc1cc(C2Nc3ccc(C(=O)c4ccccc4)cc3NC3=C2C(=O)CCC3)cc(OC)c1OC (centres undefined) | -2.2% (inactive) |
| CC(=O)c1c(-c2ccccc2)c2cc(C)ccc2[nH]c1=O | -1.1% (inactive) |
| NC(=O)C1(N2CCCCC2)CCN(C(=S)Nc2ccc(Cl)cc2)CC1 | -1.2% (inactive) |
| O=C(O)CCN1C(=O)/C(=C/c2ccc(-c3cc(Cl)ccc3Cl)o2)SC1=S | 64% (active) |
